# Source: PubChem BioAssay AID1511 (Johns Hopkins Ion Channel Center, 2009)
# The campaign covered roughly 310,000 compounds. About 1,600 (0.52%) were called active. What follows is part of a selection rich in actives, with near analogues and random picks from the rest. Values without a mark were called inactive.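 Rule for the calls: active = activation above the mean of controls blocked by dofetilide plus 5 SD; inactive = the rest.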
# Molecular target: Voltage-gated inwardly rectifying potassium channel KCNH2 (Homo sapiens) (UniProt Q12809)
# Sequence (Q12809 whole entry, looked up): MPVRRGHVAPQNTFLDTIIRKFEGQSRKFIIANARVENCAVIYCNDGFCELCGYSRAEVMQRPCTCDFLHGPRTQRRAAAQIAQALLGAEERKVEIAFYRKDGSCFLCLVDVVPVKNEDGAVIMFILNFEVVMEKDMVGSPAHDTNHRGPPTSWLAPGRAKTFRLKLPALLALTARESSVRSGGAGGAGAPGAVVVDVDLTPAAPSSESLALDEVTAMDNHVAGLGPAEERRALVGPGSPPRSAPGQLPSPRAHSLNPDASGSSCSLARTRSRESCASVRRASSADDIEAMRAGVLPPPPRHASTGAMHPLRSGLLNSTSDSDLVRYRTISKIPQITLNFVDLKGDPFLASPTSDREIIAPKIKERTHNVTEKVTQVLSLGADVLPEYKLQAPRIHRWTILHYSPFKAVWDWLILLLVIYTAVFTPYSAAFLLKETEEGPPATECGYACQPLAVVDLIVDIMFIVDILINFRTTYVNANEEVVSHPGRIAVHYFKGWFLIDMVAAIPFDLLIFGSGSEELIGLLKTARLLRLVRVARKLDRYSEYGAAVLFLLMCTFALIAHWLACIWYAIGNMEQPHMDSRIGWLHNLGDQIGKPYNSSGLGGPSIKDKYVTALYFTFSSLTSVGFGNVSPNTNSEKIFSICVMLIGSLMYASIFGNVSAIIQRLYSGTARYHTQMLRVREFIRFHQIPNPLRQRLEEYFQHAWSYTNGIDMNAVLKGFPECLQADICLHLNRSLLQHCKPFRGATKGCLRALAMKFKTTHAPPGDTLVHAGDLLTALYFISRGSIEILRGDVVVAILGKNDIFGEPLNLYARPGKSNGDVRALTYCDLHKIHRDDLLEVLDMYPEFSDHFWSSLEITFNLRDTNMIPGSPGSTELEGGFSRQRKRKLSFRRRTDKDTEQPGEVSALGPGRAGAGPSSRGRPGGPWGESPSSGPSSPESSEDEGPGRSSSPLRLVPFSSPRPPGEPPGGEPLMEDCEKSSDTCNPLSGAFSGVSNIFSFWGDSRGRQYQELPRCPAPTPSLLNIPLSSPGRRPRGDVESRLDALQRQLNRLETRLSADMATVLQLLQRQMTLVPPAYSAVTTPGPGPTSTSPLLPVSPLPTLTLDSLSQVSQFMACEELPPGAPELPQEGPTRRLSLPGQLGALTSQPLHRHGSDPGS
# Assay: compounds relieving dofetilide block of hERG – cell-based, CHO-hERG, FluxOR thallium flux, dofetilide IC70, primary screen (AID 1511);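 note: thallium influx through hERG after potassium depolarization seen as dye fluorescence rise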
# Conditions: dofetilide IC70 present, at 10 µM, hits give high values
row,SMILES,"activation (rescue from dofetilide block), less the hit threshold"
1,Cc1cccc(-c2nc3ccccc3c(=O)n2NC(=O)Cc2ccc(Cl)cc2)c1,-2.81%
2,CCC1(C)Cc2c(sc3[nH]c(=S)n(Cc4ccccc4)c(=O)c23)CO1 (configuration not stated),32.2% (active)
3,CCc1ccc(NC(=O)C(=O)N/N=C(\C)CC(=O)NCCOC)cc1,6.83% (active)
4,O=C(NCC1CC1)c1onc(CSc2ccccc2)c1C(=O)NCC1CC1,-9.81%
5,Cc1cccc(NC(=O)c2ccc3ccccc3n2)n1,-1.08%
6,CC(C)C(=O)Nc1nnc(Sc2ccc(N(C)C)cc2)s1,-6.31%
7,CCOc1ccc(CCN2C(=O)c3cccnc3C2=O)cc1OCC,-5.29%
8,CCOC(=O)Cc1cc(=O)[nH]c(=O)[nH]1,-4%
9,Cc1ccc(C(=O)NC(=S)Nc2ccccc2C)cc1,-5.4%
10,O=C(N/N=C/c1cccnc1)c1cc2ccccc2cc1O,-0.07%
11,Cc1ccn(C(CC(=O)c2ccc(Br)cc2)C(=O)O)n1 (configuration not stated),5% (active)
12,O=C(/C=C/c1ccco1)NC(=S)N1CCCCC1,-8.68%
13,CC(C)c1ccc2c(c1)c(SC(C)(C)C)c(CC(C)(C)C(=O)O)n2Cc1ccc(Cl)cc1,26.6% (active)
14,Cc1c(C)c2c(OCC(=O)N[C@@H](C(=O)O)c3ccccc3)cc3c(c2oc1=O)CCC(C)(C)O3,-2.69%
15,Cc1nn(CC2CC2)c(=O)n1N(C)c1ncc(C(F)(F)F)cc1Cl,-8.88%
16,C=CCNC(=S)NNC(=O)c1cc(Cl)ccc1OC,-3.41%
17,CCN1CCN(c2nc(Nc3cccc(F)c3)nc(N)c2[N+](=O)[O-])CC1,1.19%
18,O=C1c2ccccc2C(=O)N1Cc1cc(-c2ccccc2Cl)no1,11.4% (active)
19,CCOc1cc(/C=N/Nc2cc(C)nc3ccc(C)cc23)ccc1O,-14.3%
20,N#Cc1cccc(CN2CCC(=O)N(CCO)CC2)c1,1.97%
21,O=C(NCc1ccccn1)c1c(O)c2c([nH]c1=O)CCCC2,-0.66%
22,Cc1cccc(C(=O)NCCCN(C)CCCNC(=O)c2cccc(C)c2)c1,-3.82%
23,Nc1nc(-c2ccccc2)cc(-c2ccccc2)n1,-6.21%
24,O=C(O)c1ccc(Cn2c(=S)[nH]c3cc(Cl)ccc3c2=O)cc1,-3.87%
25,O=C(CN(CC1CCCO1)C(=O)CNS(=O)(=O)c1ccc(F)cc1)NCc1ccco1 (configuration not stated),4.78% (active)
26,O=C(CSc1ccccn1)N1CCN(S(=O)(=O)c2ccc(Cl)cc2)CC1,-10.1%

row,SMILES,"activation (rescue from dofetilide block), less the hit threshold"
1,Oc1ccc(N=Nc2nccs2)c(O)c1,-0.07%
2,COC(=O)c1sc(NC(=O)c2csc3c2CCCC3)nc1C,-6.43%
3,O=P(O)(CP(=O)(c1ccccc1)c1ccccc1)c1ccccc1O,6.37% (active)
4,Cc1ccc(NC(=O)CCC(=O)c2ccc(Br)cc2)cc1,1.34%
5,CCc1ccc(NC(=O)COC(=O)c2cccs2)cc1,-2.35%
6,COc1ccc(Cl)cc1C(=O)NNC(=S)NC1CCCC1,5.84% (active)
7,Cc1ccc(/C=N/NC(=O)c2cc3ccccc3cc2O)o1,41.5% (active)
8,Cc1ccc(S(=O)(=O)Oc2ccc(/C=N/NC(=O)c3c(Cl)cnn3C)cc2)cc1,-18.1%
9,CCOC(=O)/C=C/C(=O)OCC(=O)NC(c1ccccc1)c1ccccc1,-0.47%
10,CCOc1ccc2nc(N(CCCN(C)C)C(=O)c3ccc(C(=O)c4ccccc4)cc3)sc2c1,-26.7%
11,CCCCNC(=O)c1ccc(-n2c(=S)[nH]c3ccccc3c2=O)cc1,-10.5%
12,CCCCOC(=O)NCN1C(=O)C2C3C=CC(C3)C2C1=O (configuration not stated),-3.35%
13,N/C(=N\OC(=O)CC1CCCCC1)c1ccccc1,-5.76%
14,CN(CCc1cn[nH]c1)C(=O)CC1C(=O)NCCN1Cc1cccc(Oc2ccccc2)c1 (configuration not stated),-5.68%
15,Cc1cc([N+](=O)[O-])ccc1NC(=O)C1CCCO1 (configuration not stated),-1.96%
16,COc1ccc(Cl)cc1C(=O)NNC(=S)NC(=O)/C=C/c1ccco1,34.2% (active)
17,Cc1ccc(S(=O)(=O)N(C)CC(=O)OCC(=O)N2CC(=O)Nc3ccccc32)cc1,-8.2%
18,COc1ccc(-c2cc(C(=O)N(C)Cc3ccccc3)c3ccccc3n2)cc1,-21.9%
19,NC(=O)Cc1ccc2c(c1)[nH]c1ccccc12,-8.6%
20,COc1ccc(CNS(=O)(=O)c2cc(-c3cc(C)no3)ccc2C(C)C)cc1,-6.05%
21,Cc1ccc(N2C(=O)C3N=NN(CC(=O)N4N=C(c5cccc6ccccc56)CC4c4ccccc4)C3C2=O)cc1 (configuration not stated),-4.02%
22,CCC(C(=O)NC1CCCC1)N(C(=O)Cn1nnc(-c2ccc(C)o2)n1)c1ccc(OC)c(OC)c1 (configuration not stated),-1.5%
23,COC(=O)C(C)N=Cc1ccccc1 (configuration not stated),-14%
24,COc1ccc(OC)c(C2C3=C(N=c4s/c(=C\c5cccc(O)c5)c(=O)n42)c2ccccc2CC3)c1 (configuration not stated),-0.7%
25,COc1ccc(COC(=O)N/N=C(\C)CC(=O)Nc2ccc(Cl)cc2)cc1,-11.8%
26,COc1cc(OC)c(NC(=O)C2CCCN2C(=O)OCc2ccccc2)cc1Cl (configuration not stated),-14.7%
